Screening data deposited in PubChem by National Center for Advancing Translational Sciences (NCATS).
KCNH2 3.1 block = blocks the human KCNH2 3.1 channel isoform. activity change, % (tested at about 1.8 µM). actives 0.95% (n = 340,000). U2OS KCNH2 3.1, thallium flux FluxOr; stronger effect = lower value;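 active = maximum activity change below -70%; inconclusive = maximum activity change from -70% to -50%; inactive = maximum activity change above -50%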;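 note: thallium influx rate constant from kinetic fluorescence after stimulation buffer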
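Kinetic fluorescence (2 min after stimulation buffer) measures Tl+ influx through KCNH2 3.1 expressed by viral transduction in U2OS cells; the rate constant is normalized against DMSO controls serving as positive and negative references.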
JMJD2E inh = blocks human JMJD2E demethylase activity. actives 1.6% (n = 230,000). Potency, µM (doses to about 57.1 µM), usual class: inhibitors. JMJD2E catalytic domain, FDH-coupled NADH fluorescence (FDH is formaldehyde dehydrogenase). B2RXH2; active = well fitted inhibition curve with a large enough effect, not every such curve was filed as active; inconclusive = small, poorly fitted or top-dose-only effect, or another doubt; inactive = no such curve, though single readings can be large or run the other way; note: nearly all actives have a fitted effect of over 50% in size
hERG WT inh = blocks the wildtype human KCNH2 potassium channel; Q12809; U2OS, BacMam KCNH2, thallium flux FluxOr; stronger effect = lower value; activity change, % at 1.84 µM; actives 0.37% (n = 340,000); AID 720551;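 active = maximum activity change below -70%; inconclusive = maximum activity change between -70% and -50%; inactive = maximum activity change above -50%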
Target sequence (Q12809 whole entry, looked up): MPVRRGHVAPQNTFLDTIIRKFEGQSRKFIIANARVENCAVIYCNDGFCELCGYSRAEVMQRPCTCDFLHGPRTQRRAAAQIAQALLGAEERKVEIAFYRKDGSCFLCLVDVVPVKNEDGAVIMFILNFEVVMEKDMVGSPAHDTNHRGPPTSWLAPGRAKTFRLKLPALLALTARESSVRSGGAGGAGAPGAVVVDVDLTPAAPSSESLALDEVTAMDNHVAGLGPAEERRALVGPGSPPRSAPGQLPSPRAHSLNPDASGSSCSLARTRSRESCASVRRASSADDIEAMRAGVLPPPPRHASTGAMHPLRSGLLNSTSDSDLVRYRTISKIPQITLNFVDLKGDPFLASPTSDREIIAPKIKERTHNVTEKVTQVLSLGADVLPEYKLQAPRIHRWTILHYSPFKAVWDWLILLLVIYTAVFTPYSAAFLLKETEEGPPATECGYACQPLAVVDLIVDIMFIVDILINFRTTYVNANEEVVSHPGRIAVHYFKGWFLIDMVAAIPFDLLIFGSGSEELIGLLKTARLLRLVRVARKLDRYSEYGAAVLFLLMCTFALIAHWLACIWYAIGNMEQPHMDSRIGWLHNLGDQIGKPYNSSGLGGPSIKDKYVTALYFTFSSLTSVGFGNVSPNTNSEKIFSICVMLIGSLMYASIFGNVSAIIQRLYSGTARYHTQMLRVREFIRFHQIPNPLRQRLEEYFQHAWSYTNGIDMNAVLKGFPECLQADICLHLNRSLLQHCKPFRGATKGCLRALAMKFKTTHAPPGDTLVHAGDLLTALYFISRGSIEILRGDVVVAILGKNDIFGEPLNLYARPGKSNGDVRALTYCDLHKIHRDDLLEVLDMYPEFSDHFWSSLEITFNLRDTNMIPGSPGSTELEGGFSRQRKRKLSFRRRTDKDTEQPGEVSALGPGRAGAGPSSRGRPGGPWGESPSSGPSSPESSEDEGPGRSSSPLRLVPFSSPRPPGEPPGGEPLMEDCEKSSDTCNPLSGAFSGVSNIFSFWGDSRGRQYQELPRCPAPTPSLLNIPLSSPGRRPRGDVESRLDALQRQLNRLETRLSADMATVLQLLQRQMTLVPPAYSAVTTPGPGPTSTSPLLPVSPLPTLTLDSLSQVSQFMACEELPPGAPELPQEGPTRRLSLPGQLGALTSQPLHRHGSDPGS
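U2OS cells transduced with wild-type KCNH2 virus are loaded with FluxOr dye for 45 min, and thallium flux is measured in kinetic reads before and after stimulation buffer. Rate constants are normalized to DMSO controls.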
CtBP-E1A blk = inhibitors of CtBP/E1A interaction; AlphaScreen GST-E1A/His-CtBP binding, 1536-well; stronger effect = lower value; activity change, % (no concentration beside the values); actives 0.49% (n = 340,000); AID 651724
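Steps: dispense buffer (Tris pH 8.0, NaCl 300 mM, TCEP 1 mM, BSA, Tween 20); add 5X protein mix (GST-E1A, His-CtBP, 125 nM each); pin 23 nL compound; 2 h at 37 °C, dark; add 5X beads (50 ug/mL); 1 h; read.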
Six1-Eya2 blk = Six1/Eya2 interaction inhibition; AlphaScreen GST-Six1/His-Eya2 binding, biochemical; stronger effect = lower value; activity change, % (test concentration not listed); actives 0.56% (n = 360,000); AID 651725
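AlphaScreen luminescence read after one hour at 37 °C in darkness. Pin-transferred compounds met GST-Six1 and His-Eya2 protein (5X stock 250 nM/500 nM) plus glutathione donor and Ni-chelate acceptor beads (5X, 50 ug/mL).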
A number is an active result; i = inactive; ? = inconclusive; nt = not tested or not shown; ! = not active in a repeat. An excerpt weighted towards active compounds, which were near 2% of everything screened. Cut-off read from the data, not from the text of the source, unless noted: active = activity change below about -65%; inconclusive = mostly about -30% to -63%; inactive = weaker than that.

SMILES	KCNH2 3.1 block	JMJD2E inh	hERG WT inh	CtBP-E1A blk	Six1-Eya2 blk
COc1ccc2nc(N=Nc3ccc(O)c4ccccc34)sc2c1	i	i	i	?	?
CCCN(CC1CC1)C(=O)CCc1nnc(CCc2c[nH]c3ccccc23)o1	-98	i	i	i	i
O=C1C(=C(O)c2ccccc2)C(=O)c2ccccc21	i	i	i	i	i
Cc1ccc(NC(=O)c2ncn(CC(=O)NCc3ccc4[nH]ccc4c3)n2)cc1C	i	nt	i	i	i
O=C1c2c(O)cc(O)cc2OC(c2ccc(O)c(O)c2)C1O (stereo unspecified)	nt	8.91µM	nt	nt	nt
O=C(Nc1cccc(-n2cnnn2)c1)c1ccoc1COc1ccc(Cl)cc1	-73.6	nt	?	i	i
O=C(Nc1nc2ccc(F)cc2s1)c1ccccn1	i	i	i	-92.4	-76.9
Cc1cccc(CSc2cccc3cccnc23)c1	i	?	i	-92	-90
CC(C)Sc1nc2ccccc2[nH]1	-110.2	i	i	i	i
CCN1/C(=C\c2ccc3cc(C)ccc3[n+]2CC)Sc2cc(C)c(C)cc21	i	?	-126	i	i
COc1cc2c(cc1OC)-c1cc(Nc3ccc(C(=O)O)cc3)nc(=O)n1CC2	-93.0	nt	i	i	?
COc1cc(C2OCC3C(c4ccc(OC5OC(CO)C(O)C(O)C5O)c(OC)c4)OCC23)ccc1O (stereo unspecified)	i	28µM	i	i	i
Cc1nc2c(=O)[nH]c(=S)[nH]c2[nH]c1=O	i	nt	i	i	-65.6
Cc1cccc(C#Cc2ccccc2)n1	i	12.6µM!	i	i	?
Cc1cc(C)n(-c2nc(NCC(C)O)c3c4c(sc3n2)COC(C)(C)C4)n1 (stereo unspecified)	i	?	i	i	i
COc1cccc(/C=N/Nc2ccc(C(=O)O)cc2)c1O	i	i	i	nt	i
Clc1cccc(OCCCN2CCCC2)c1Cl	i	i	i	nt	i
S=C(NN=C(C1CC1)C1CC1)Nc1ccccc1	i	i	i	i	i
O=C(Nc1cccs1)Nc1nnc([C@@H]2C[C@H](O)[C@@H](CO)O2)s1	nt	nt	nt	i	i
CCN1/C(=C2/SC(=S)N(C)C2=O)C=Cc2cc(C)ccc21	i	nt	i	i	i
O=C(CN1CCCC1)NCc1ccccc1	i	nt	i	nt	i
CCN(CC)S(=O)(=O)c1cc(OC)ccc1N=Nc1ccc(O)c2ncccc12	i	nt	i	nt	-91.5
CN(C)c1ccc(CN2CCC(C(N)=O)CC2)cc1	i	28µM	nt	nt	i
COc1ccc(C2=Nn3c(nnc3-c3ccco3)SC2)cc1OC	i	?	i	-87.1	-71.2
COc1ccc(C2=Nn3c(nnc3-c3ccccn3)SC2)cc1OC	i	i	i	-82.0	-77.4
SMILES	KCNH2 3.1 block	JMJD2E inh	hERG WT inh	CtBP-E1A blk	Six1-Eya2 blk
COc1ccc(C2=Nn3c(nnc3-c3ccc(OC)cc3)SC2)cc1	i	i	i	i	i
O=C(N/N=C/c1cc(Cl)ccc1O)c1cccnc1	i	nt	i	-91.4	-67.6
CC(C)C[C@@H](CN1CCCC1CN1C(=S)NC[C@@H]1Cc1ccc(O)cc1)N1C[C@H](Cc2ccccc2)N(CCc2ccccc2)C1=S (stereo partly specified)	i	nt	-71	?	i
NNC(=O)c1ccc(CSc2cccc3cccnc23)cc1	i	?	i	i	i
O=C(N/N=C/c1c(Cl)nc2ccccn2c1=O)c1cccnc1	i	?	i	i	-68.8
Nc1nc(C(F)(F)F)cc(=O)[nH]1	i	i	i	nt	i
Cc1ccc(NCc2ccc(O)c3ncccc23)cc1	i	i	i	-78	-72
c1ccc(CNc2nc3ccccc3[nH]2)cc1	i	i	i	i	i
CN1CCN(c2ccc(S(=O)(=O)N3CCCCC3)cc2NC(=O)CSC(C)(C)C)CC1	i	nt	i	i	i
COc1ccc(OC)c(/C=C/C(=O)N2CCCc3ccccc32)c1	i	i	i	i	i
O=C(COC(=O)CCc1c[nH]c2ccccc12)Nc1ccccc1C(F)(F)F	i	nt	i	i	i
O=C(NCCCn1ccnc1)/C(=C\c1ccc(Br)cc1)NC(=O)c1ccccc1	-104	nt	-125	i	i
N=c1oc2c3c4c(cc2cc1C(=O)Nc1ccccc1)CCCN4CCC3	-85.0	i	-223.0	i	i
Cc1ccc(NC(=O)/C(=C/c2cccc([N+](=O)[O-])c2)NC(=O)C2CCCCC2)cc1	-79	i	i	i	i
CC[n+]1c(C)sc2sc3ccccc3c21	nt	14µM	nt	nt	nt
CCOc1ccc2nc(NC(=O)c3cccc(-c4cc5ccccc5oc4=O)c3)sc2c1	i	?	i	i	i
Cc1ccc(COc2ccccc2C(=S)N2CCCC2)cc1	i	i	i	i	i
Cc1cccc(Nc2n[nH]c(=S)s2)c1C	i	13µM	i	i	i
O=C(C[C@@H]1C/C=C\CCC(=O)OC[C@@H]2CCCN2C1=O)N[C@H](CO)Cc1ccccc1	i	nt	i	i	i
CCC1Nc2ncnc(N3CCOCC3)c2N(Cc2ccccc2)C1=O (stereo unspecified)	i	nt	i	i	i
Cc1c(OCC(=O)NCCCn2ccnc2)ccc2c3c(c(=O)oc12)CCCC3	i	nt	i	i	i
O=c1cc(C(F)(F)F)nc(-n2[nH]c3c(c2=O)CCCC3)[nH]1	i	i	i	-88	-85
O=C(Nc1ccc2nc3n(c(=O)c2c1)CCCC3)c1cc([N+](=O)[O-])ccc1F	i	i	i	i	i
Cc1cc(C)nc(NS(=O)(=O)c2ccc(NC(=O)CN3C(=O)S/C(=C\c4ccccc4)C3=O)cc2)n1	i	?	i	i	i
O=C(CN1CC(=O)Oc2ccccc21)OCC(=O)c1ccc(Br)cc1	i	nt	i	-87	-91
SMILES	KCNH2 3.1 block	JMJD2E inh	hERG WT inh	CtBP-E1A blk	Six1-Eya2 blk
Cc1c(C(=O)N2CCN(c3ccc(F)cc3)CC2)sc2ncnc(N3CCN(c4ccccn4)CC3)c12	-76	nt	i	i	i
CCOc1ccc(NC(=O)c2cc(SC)ccc2Cl)cc1	i	i	i	i	i
c1ccc(-c2cn(C[C@H]3CC[C@@H]([C@@H]4CC[C@H](Cn5cc(-c6ccccc6)nn5)O4)O3)nn2)cc1	i	nt	i	i	i
CCOC(=O)CSc1cccc2cccnc12	i	?	i	-92	-89
COc1ccc(/C=C(/NC(=O)c2cccs2)C(=O)Nc2ccc(C)cc2)cc1OC	i	i	i	i	i
COc1ccc(Nc2cc3n(c(=O)n2)CCc2cc(OC)c(OC)cc2-3)cc1	i	nt	i	?	-78.5
CN(CC1CCCCO1)C(=O)c1cc(COc2ccc(F)cc2Cl)on1 (stereo unspecified)	i	nt	i	i	i
NC(=O)c1ccsc1NC(=O)CSc1nc2ccccc2c(=O)n1CCCO	i	i	i	i	i
Cc1cccc(C(=S)N2CCOCC2)n1	i	nt	i	i	i
CCOc1ccccc1/C=N/NC(=O)c1c(C)nc2ccc(Br)cn12	i	nt	i	i	i
